# Laboratory results taken from PubChem BioAssay AID1745856 (National Center for Advancing Translational Sciences (NCATS), 2022).
# Among all 120,000 compounds or so, about 270 (0.23%) were called active. Not shown: some 5% with an inconclusive outcome. The call rests on the fitted dose curve. What follows is part of a selection rich in actives, with near analogues and random picks from the rest. Where a call stands in place of a potency, no number is given.
# Assay: Primary qHTS Assay for Foot and Mouth Disease Virus Antivirals against NCGC Sytravon and CBC Compound Libraries: Firefly Luciferase Signal; further: nearly all actives have a fitted effect of over 60% in size
# Conditions: FMDV antiviral cell assay; series mostly up to 57.5 µM
# Potency means the concentration at half of the fitted maximal effect.
row,Compound,Potency
1,COc1ccc(-c2cc(C(F)(F)F)nc(S(=O)(=O)CCC(=O)NCc3ccccc3)n2)cc1,inactive
2,COc1ccc(-c2nc(CSCC(=O)NC3CCCCCC3)c(C)o2)cc1OC,14.1 µM (active)
3,COc1ccccc1Oc1coc2cc(OCc3ccc(Cl)cc3)ccc2c1=O,inactive
4,CC(=O)Nc1ccc(C(=O)COc2ncnc3sccc23)cc1,inactive
5,C=CCn1c(-n2nc(C)cc2C)nc2c1c(=O)n(CCOCC)c(=O)n2C,inactive
6,O=C(CSc1n[nH]c(-c2cc(Cl)ccc2Cl)n1)N1CCCC1,inactive
7,COc1cccc(NC(=O)CCCc2nc(C(C)C)no2)c1,inactive
8,COc1ccc(Nc2cc(C(=O)NCCCN(C)c3ccccc3)c3ccccc3n2)c(OC)c1,inactive
9,CCCCN(CCCNC(=O)c1cc(Nc2ccccc2OC)nc2ccccc12)c1ccccc1,inactive
10,Cc1oc(C)c(C(=O)Nc2ccccc2O)c1C,inactive
11,Cc1ccc(Cn2c(Br)nc3c2c(=O)n(C)c(=O)n3C)cc1,inactive
12,CC(=O)N1CCN(C(=O)CCC(=O)N2CCC(c3noc4cc(F)ccc34)CC2)CC1,inactive
13,CCOc1ccc(N(Cc2ccccc2)C(=O)c2nc(S(C)(=O)=O)ncc2Cl)cc1,22.4 µM (active)
14,CC(C)(C)c1ccc(-c2nnc(-c3ccc(Br)o3)o2)cc1,inactive
15,COc1ccc(C=O)cc1OCc1c(F)cccc1Cl,inactive
16,COc1ccc(C2CC(=O)Nc3c2c(=O)nc2c(C)cccn32)cc1OC (stereo not drawn),inactive
17,CC(C)c1cccc(NC(=O)Cc2c[nH]c3ccccc23)c1,inactive
18,Cc1ccc(-c2noc(-c3occc3Br)n2)cc1,inactive
19,O=C(NCc1cccnc1)C(F)(F)C(F)(F)C(F)(F)F,inactive
20,COc1ccc(NC(=O)COC(=O)c2nn(C)c(=O)c3ccccc23)cc1Cl,inactive
21,O=C(CN1CCN(CC(=O)Nc2ccccc2C(=O)c2ccccc2)CC1)Nc1cccc(F)c1,inactive
22,N#C/C(=C/c1ccco1)c1nc2ccccc2[nH]1,inactive
23,Cc1ccc(NC(=O)c2cccc(CS(C)=O)c2)c(C)c1 (stereo not drawn),inactive

row,Compound,Potency
1,O=C(NC12CC3CC(CC(C3)C1)C2)C1CCCO1 (stereo not drawn),inactive
2,COc1ccccc1Nc1cc(C(=O)NCCCN(C)C2CCCCC2)c2ccccc2n1,28.2 µM (active)
3,Cc1ccc(-c2nc(CC(=O)NCc3ccc(Cl)cc3)cs2)o1,inactive
4,CCCn1nc(C(=O)Nc2ncc(Cc3ccc(F)cc3)s2)ccc1=O,31.6 µM (active)
5,CCOC(=O)C1(C(C)=O)CC(C(=O)c2ccccc2)C(c2ccccc2)C(C(=O)c2ccccc2)C1 (stereo not drawn),inactive
6,CNC(=O)NC(=O)CN1CCCC(c2nc3ccccc3o2)C1 (stereo not drawn),inactive
7,CCn1c(=O)c2sccc2n(CC(=O)N2CCOc3ccc(C)cc32)c1=O,inactive
8,COc1ccc(Cl)cc1NC(=O)COC(=O)c1nn(C)c(=O)c2ccccc12,inactive
9,O=C(/C=C/c1ccc(Cl)cc1)OC1CCCCC1=O (stereo not drawn),inactive
10,O=C(NCc1ccccn1)C1c2ccccc2C(=O)N(C2CCCC2)C12CCCC2 (stereo not drawn),inactive
11,CCCCC(CC)CNC(=O)CCCCn1c(=O)[nH]c2ccsc2c1=O (stereo not drawn),inactive
12,COCCn1c(-n2nc(C)cc2C)nc2c1c(=O)n(Cc1ccccc1F)c(=O)n2C,inactive
13,Cc1cnc2c(S(=O)(=O)N3CCN(C(C)CC#N)CC3)cccc2c1 (stereo not drawn),inactive
14,FC(F)(F)c1cnc(Sc2nnc(C3CC3)n2-c2ccccc2)c(Cl)c1,inactive
15,Cn1c(=O)[nH]c(=O)c2c1nc(NC1CCCCC1)n2CCCc1ccccc1,inactive
16,CC(Cn1cccn1)NC(=O)c1cc(Cl)c2c(c1)OCO2 (stereo not drawn),inactive
17,Cn1nc(CC(=O)Nc2cccc(Cl)c2)c2ccccc2c1=O,8.91 µM (active)
18,C=C(C)C#CC(Cc1ccccc1)NCC1CC1 (stereo not drawn),inactive
19,Fc1ccc(N=Cc2cccc(Oc3ccccc3)c2)c(F)c1F,inactive
20,CC(NC(=O)Cn1nnn(-c2ccccc2)c1=O)c1ccccc1 (stereo not drawn),inactive
21,CCOc1cc(-c2nnc(SCC(=O)NC3CCCCC3)nc2-c2ccc(OC)c(OCC)c2)ccc1OC,inactive
22,CCC(=O)Nc1ccc(C)cc1-c1nnc(SCC(=O)Nc2cc(Cl)ccc2Cl)[nH]c1=O,inactive
23,Cc1cc(=O)n2c3ccccc3n(CC(O)CNc3ccc(Cl)cc3)c2c1C#N (stereo not drawn),inactive

row,Compound,Potency
1,CC1CCN(S(=O)(=O)N(C)Cc2ccc3c(c2)OCCO3)CC1,inactive
2,COC(=O)c1c(C)[nH]c(C(=O)N2CCCCCC2c2ccc(OC)cc2)c1C (stereo not drawn),inactive
3,Cc1c(Cl)cccc1NC(=O)Cn1cc(C(=O)c2cccs2)c2ccccc21,7.08 µM (active)
4,O=S(=O)(NCC12CC3CC(CC(C3)C1)C2)c1cccs1,inactive
5,COc1cc(OC)cc(C(NC(=O)NOCc2ccccc2)c2nccn2C)c1 (stereo not drawn),inactive
6,Clc1ccc(CNc2n[nH]c(-c3ccco3)n2)c(Cl)c1,inactive
7,COc1nc2ccccc2nc1N1CCC(C(=O)NCc2ccccc2)CC1,inactive
8,COC(=O)c1ccc(S(=O)(=O)Nc2cccc(C(=O)OC)c2)cc1,inactive
9,CCN1CCCC1CNC(=O)c1cccc2c(=O)c(C)c(-c3ccccc3)oc12 (stereo not drawn),inactive
10,CCCc1cc(=O)oc2cc(OCC(=O)NCc3ccc(S(N)(=O)=O)cc3)ccc12,inactive
11,Cc1cc(C)c2c(c1)C(=O)CCC2,inactive
12,COc1ccc2c(C)c(CC(=O)N3CCN(c4ccccn4)CC3)c(=O)oc2c1OC,inactive
13,CCOc1ccc2c(c1)cc(C(=O)Nc1cc(OC)ccc1OC)n2C,inactive
14,Cn1ccnc1C(NC(=O)Cc1ccsc1)c1ccccc1F (stereo not drawn),inactive
15,CCOc1cc(-c2nnc(SCC(=O)NC3CCCC3)nc2-c2ccc(OC)c(OCC)c2)ccc1OC,inactive
16,CC(C)Oc1ccc(C2CC(=O)NC3=C2C(=O)CC(C)(C)C3)cc1 (stereo not drawn),inactive
17,Cc1ccc(-c2csc3c2NC(=O)CC3c2ccc(C)cc2)cc1 (stereo not drawn),inactive
18,O=C(Cc1ccccc1)Nc1ccc2oc(-c3ccc(F)cc3)nc2c1,inactive
19,O=C(c1ccn(COc2ccccc2)n1)N1CCN(Cc2ccc(Cl)c(Cl)c2)CC1,inactive
20,Cc1ccc(NC(=O)COC(=O)c2ccc(C3Nc4ccccc4S(=O)(=O)N3)cc2)cc1 (stereo not drawn),inactive
21,CC(C)C(=O)NC(Nc1cccc(Cl)c1Cl)C(Cl)(Cl)Cl (stereo not drawn),inactive
22,Cc1cc(O)c2c(C)c(CC(=O)Nc3nc4ccccc4[nH]3)c(=O)oc2c1,inactive
